# Test results as given in PubChem BioAssay (NCATS).
# Inconclusive results are not listed. A number with no mark means an inactive call. Activity calls are given as the source filed them. Calls follow the shape of the dose curve; as a rule, active = well fitted inhibition curve with a large enough effect; inconclusive = small, poorly fitted or top-dose-only effect; inactive = flat fitted curve, though single readings scatter. Peptide text beside a SMILES is read from it.
# System: CP297
# Assay: qHTS profiling for inhibitors of Plasmodium falciparum proliferation (AID 504749); also: nearly all actives have a fitted effect of over 60% in size;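 as to activity, negative = inhibition: 0% = DMSO vehicle and full inhibition = artemisinin control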
# Conditions: P. falciparum in erythrocytes, SYBR Green DNA, 72 h; series mostly up to 12.8 µM; activity, negative = inhibition: at the top concentration
# Summary of the method: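 Quantitative HTS: compounds pinned into medium, infected erythrocytes added (0.3% parasitemia, 2.5% hematocrit), 72 h culture at 37 C under 5% CO2. Saponin/Triton lysis with SYBR Green I, overnight RT, then fluorescence read.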
# Potency is read from the fitted curve at half-maximal effect.
Structure (SMILES),"activity, negative = inhibition",Potency
CN(C)CCCOC1C(C(O)CO)OC2OC(C)(C)O[C@@H]21 (stereo partly specified),5.39% [at 28.7 µM],–
CCC(C)C(=O)OC1CCC=C2C=CC(C)C(CCC3CC(O)CC(=O)O3)[C@@H]21 (stereo partly specified),-3.05% [at 28.7 µM],–
CC(=O)OC1CCC2C3CCc4cc(O)ccc4C3CCC12C (stereo unspecified),-7.95% [at 28.7 µM],–
CC[C@@]12CCCN3CCc4c(n(c5ccccc45)[C@](O)(C(=O)OC)C1)C32 (stereo partly specified),4.22% [at 28.7 µM],–
NC(C(=O)O)[C@@H]1CC(Cl)=NO1 (stereo partly specified),–,3.38 µM (active)
CN1CC(=O)N=C1N,13.7% [at 28.7 µM],–
OCC1OC([S-])[C@H](O)C(O)C1O.[Au+] (stereo partly specified),-0.515% [at 28.7 µM],–
CC(C)C1CCC(C(=O)NC(Cc2ccccc2)C(=O)O)CC1 (stereo unspecified),-24.4% [at 28.7 µM],–
CCC(CCC(C)C1CCC2C3CC=C4CC(O)CC[C@@]4(C)C3CC[C@@]12C)C(C)C (stereo partly specified),-9.54% [at 28.7 µM],–
C[C@]12CCC(=O)C=C1CCC1C2C(=O)C[C@]2(C)C1CC[C@]2(O)C(=O)CO (stereo partly specified),3.39% [at 28.7 µM],–
OCC1O[C@H](OC2C(CO)O[C@@](O)(CO)C2O)C(O)C(O)C1O (stereo partly specified),-1.53% [at 28.7 µM],–
CC1(C)OC2CO[C@]3(COS(N)(=O)=O)OC(C)(C)OC3C2O1 (stereo partly specified),1.21% [at 28.7 µM],–
CC1(C)OC2CC(=O)OC[C@@]23C1CC(=O)[C@]1(C)C3CC[C@@]2(C)C(c3ccoc3)OC(=O)C3O[C@@]321 (stereo partly specified),-0.557% [at 28.7 µM],–
COC1C=CO[C@@]2(C)Oc3c(C)c(O)c4c(O)c(c5c(nc6cc(C)ccn65)c4c3C2=O)NC(=O)/C(C)=C\C=CC(C)C(O)[C@@H](C)C(O)C(C)[C@@H](OC(C)=O)C1C (stereo partly specified),–,4.26 µM (active)
COC(=O)C(Cc1ccccc1)NC(=O)C(N)CC(=O)O (stereo not drawn) (H-Asp-Phe-OMe; configuration not given here),-4.99% [at 28.7 µM],–
C[C@]12C=CC(=O)C=C1CCC1C2C(O)C[C@]2(C)C1CC[C@]2(O)C(=O)CO (stereo partly specified),7.66% [at 28.7 µM],–

Structure (SMILES),"activity, negative = inhibition",Potency
CC1(C)S[C@H]2C(NC(=O)[C@@H](N)c3ccc(O)cc3)C(=O)N2[C@@H]1C(=O)O (stereo partly specified),0.0378% [at 28.7 µM],–
CC(C)=CCC[C@](C)(O)C1CC=C(C)CC1 (stereo partly specified),5.34% [at 28.7 µM],–
C[C@]1(c2ccccc2)OC(C(=O)O)=CC1=O,-8.03% [at 28.7 µM],–
CC(=O)N[C@H](CC(C)C)C(=O)O,-5.08% [at 28.7 µM],–
COc1ccc2cc(C(C)CO)ccc2c1 (stereo unspecified),-0.26% [at 28.7 µM],–
COC1C=CO[C@@]2(C)Oc3c(C)c(O)c4c(O)c(c(C=NN5CCN(C)CC5)c(O)c4c3C2=O)NC(=O)/C(C)=C\C=CC(C)C(O)[C@@H](C)C(O)C(C)[C@H](OC(C)=O)C1C (stereo partly specified),–,0.953 µM (active)
CC1CCC(C(C)C)C(=O)C1 (stereo unspecified),0.439% [at 28.7 µM],–
CNC1CC(N)[C@H](O)[C@@H](O[C@@H]2OC(CO)C3OC4(OC(C(N)CO)C(O)C(O)C4O)O[C@@H]3[C@H]2O)C1O (stereo partly specified),3.8% [at 28.7 µM],–
CCCC(=O)O[C@]1(C(=O)CO)CCC2[C@@H]3CCC4=CC(=O)CC[C@]4(C)C3C(O)C[C@]21C (stereo partly specified),2.92% [at 28.7 µM],–
CC(=O)[C@]1(O)CCC2C3C=C(Cl)C4=CC(=O)C5CC5[C@@]4(C)C3CC[C@]21C (stereo partly specified),-1.96% [at 28.7 µM],–
CC(=O)N[C@@H]1C(O)OC(CO)C(O)C1O (stereo partly specified),-10.4% [at 28.7 µM],–
C/C1=C2N=C(/C=C3N=C(/C(C)=C4\[N-]C(C)(C5N=C1C(C)(CCC(=O)NCC(C)OP(=O)([O-])O[C@H]1C(O)C(n6cnc7cc(C)c(C)cc76)O[C@@H]1CO)C5CC(N)=O)C(C)(CC(N)=O)C4CCC(N)=O)C(C)(CC(N)=O)C\3CCC(N)=O)C(C)(C)C/2CCC(N)=O.[CH2-]C1OC(n2cnc3c(N)ncnc32)C(O)C1O.[Co] (stereo partly specified),-8.65% [at 28.7 µM],–
O=C1OC(CO)C(O)C(O)C1O (stereo unspecified),3.88% [at 28.7 µM],–
COc1cc(C2c3cc4c(cc3C(O[C@@H]3OC5COC(c6cccs6)OC5C(O)C3O)C3COC(=O)C23)OCO4)cc(OC)c1O (stereo partly specified),–,4.78 µM (active)
Nc1nc2ncc(CNc3ccc(C(=O)NC(CCC(=O)O)C(=O)O)cc3)nc2c(=O)[nH]1 (stereo unspecified),4.08% [at 28.7 µM],–
